As a reminder, the AC50 is the midpoint of the concentration-response curve, whichever way the signal moves.

Consider two molecules from PubChem BioAssay (EPA / NIEHS).

Assay [1] can be described thus: CCTE_Deisenroth_H295R-HTRF_384WELL_ESTRADIOL: CCTE's H295R-HTRF Assay Evaluation of Estradiol Concentration, Deisenroth Lab (AID 2284361). Particulars: actives raise or lower the signal. In outline:
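Estradiol secreted into medium by H295R adrenocortical cells, quantified by HTRF after 48 h dosing over a nine-point 0.001 - 100 uM final range; gain or loss versus DMSO. Parallel ATP-luminescence viability readout; n=5 experiments.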
For orientation: Time-resolved FRET reads energy transfer from a long-lived donor to a nearby acceptor.

A short description of assay [2]: CCTE_Deisenroth_H295R-HTRF_384WELL_TESTOSTERONE: CCTE's H295R-HTRF Assay Evaluation of Testosterone Concentration, Deisenroth Lab (AID 2284373). Particulars: actives raise or lower the signal. In a few lines:
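Secreted testosterone was quantified by HTRF immunoassay of medium from human adrenocortical H295R cells after 48 h chemical exposure at 0.001–100 uM final. Gain or loss was fitted against DMSO. ATP-based viability was read on matched wells, five experimental replicates.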

Assay [3] is described as follows: CCTE_Deisenroth_H295R-HTRF_384WELL_CTOX: Cytotoxicity Assessment in CCTE's H295R-HTRF Assay, Deisenroth Lab (AID 2284380; active = hit-call score of the fitted dose curve at least 0.9, where 1 is the maximum). In outline:
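Luminescent ATP viability readout (CellTiter-Glo 2.0), multiplexed on plates used for hormone sampling, after 48 h chemical exposure. Human H295R cells; final concentrations 0.001–100 uM in nine steps, technical triplicates, five experiments; DMSO baseline.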

Assay [4] can be described thus: CCTE_Padilla_ZF_Score.Craniofacial: CCTE's 144 Hour Post-fertilization zebrafish Assay Score for Craniofacial Malformation, Padilla Lab (AID 2284405). In a few lines:
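Craniofacial defects were scored at 6 dpf by two blinded observers using stereomicroscopy. Exposure of wild-type embryos began at 6–8 hpf in sealed wells of 10% Hanks' solution at 26C, with chemical removed by rinsing at 5 dpf.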

Assay [5] in a line: CCTE_Padilla_ZF_Score.Edema: CCTE's 144 Hour Post-fertilization zebrafish Assay Score for Edema Malformation, Padilla Lab (AID 2284406). In outline: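 Edema scored at 6 dpf by two blinded observers under a stereo microscope, in single outbred wild-type larvae exposed from 6-8 hpf in sealed wells (Hanks', 26C, 14:10 h light) and chemical-free after a 5 dpf rinse.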
Assay [6] is described as follows: CCTE_Padilla_ZF_Score.Spine: CCTE's 144 Hour Post-fertilization zebrafish Assay Score for Spine Malformation, Padilla Lab (AID 2284407). In outline:
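Spine malformation scored at 6 dpf by two independent blinded observers under stereomicroscope, after static sealed exposure from 6–8 hpf at 26C in Hanks' solution with rinse on 5 dpf. Positive-direction fit against DMSO control.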

Assay [7] can be described thus: CCTE_Padilla_ZF_Score.Swim_bladder: CCTE's 144 Hour Post-fertilization zebrafish Assay Score for Swim Bladder Malformation, Padilla Lab (AID 2284408). In outline:
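Swim bladder inflation scored at 6 dpf by two blinded observers under a stereo microscope. Exposure ran from 6–8 hpf in sealed wells of 10% Hanks' at 26C, with rinsing at 5 dpf; DMSO served as baseline.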

Assay [8] is described as follows: CCTE_Padilla_ZF_Score.Position: CCTE's 144 Hour Post-fertilization zebrafish Assay Score for Position, Padilla Lab (AID 2284409). In outline: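 Wild-type zebrafish embryos (with chorions) exposed singly from 6–8 hpf in sealed wells of Hanks' solution at 26C, rinsed at 5 dpf. At 6 dpf, blinded assessors scored abnormal water-column position by brightfield stereomicroscopy, relative to DMSO.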

Assay [9] in a line: CCTE_Padilla_ZF_Score.Living: CCTE's 144 Hour Post-fertilization zebrafish Assay Score for Viability, Padilla Lab (AID 2284410).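 Note: larval death at 6 dpf judged by absent heartbeat or coagulation.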 In outline:
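Mortality at 6 dpf, judged as absent heartbeat or coagulation by two blinded observers, after sealed static exposure beginning at 6–8 hpf at 26C. Larvae were rinsed free of chemical at 5 dpf, and activity was fitted relative to DMSO.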

A short description of assay [10]: CCTE_Padilla_ZF_Score.General: CCTE's 144 Hour Post-fertilization zebrafish Assay Score for General Malformation, Padilla Lab (AID 2284411). In a few lines:
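Malformation, death and hatching were scored at 6 dpf by two blinded observers under a stereo microscope. Embryos were dosed singly from 6-8 hpf in sealed plates of 10% Hanks' at 26C and rinsed on 5 dpf; DMSO baseline.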

The nature of assay [11]: CCTE_Padilla_ZF_Score.Tail: CCTE's 144 Hour Post-fertilization zebrafish Assay Score for Tail Malformation, Padilla Lab (AID 2284414). In a few lines: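 Tail malformations were scored at 6 dpf by two blinded assessors under a stereo microscope. Chorionated embryos had been exposed from 6-8 hpf in sealed wells of 10% Hanks' at 26 C, then rinsed free of chemical at 5 dpf.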

Assay [12] can be described thus: CCTE_Padilla_ZF_Score.Blood_pooling: CCTE's 144 Hour Post-fertilization zebrafish Assay Score for Blood Pooling, Padilla Lab (AID 2284415). In a few lines: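 Blood pooling was scored at 6 dpf under a stereo microscope by two blinded assessors, fitted upward against DMSO. Single embryos were dosed at 6–8 hpf in 10% Hanks', kept sealed at 26C (14:10 h cycle) and rinsed at 5 dpf.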

Assay [13] in a line: CCTE_Padilla_ZF_Score.Any: CCTE's 144 Hour Post-fertilization zebrafish Assay Score for Any Mortality or Malformation, Padilla Lab (AID 2284416). In a few lines: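 Wild-type zebrafish embryos with chorions, one per well in 10% Hanks' from 6–8 hpf, dosed in sealed plates at 26 C, 14:10 h light:dark; rinsed at 5 dpf; blinded scoring at 6 dpf for death or malformation, versus DMSO.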

Activity calls are given as the source filed them. Rule for the calls, unless noted: active = hit-call score of the fitted dose curve at least 0.9, where 1 is the maximum; inactive = score below 0.9.

With `Clc1ccc(COC(Cn2ccnc2)c2ccc(Cl)cc2Cl)cc1` (stereo not drawn), the AC50 in assay [1] is 703 nM (active); in assay [2] it was 327 nM (active). Further, in [3], the molecule was classed as inactive.

As to `O=C(CC(=O)C(F)(F)F)C(F)(F)F`, the call in assay [4], in [5], in assay [6], in assay [7], in assay [8] and in assay [9] was inactive. For the same molecule, the result in [10], in [11], in assay [12] and in assay [13] was inactive.
